The values that follow come from PubChem BioAssay (EPA / NIEHS).

Structures are written as SMILES. Activity calls are given as the source filed them. How the source made its calls: active means hit-call score of the fitted dose curve at least 0.9, where 1 is the maximum; inactive means score below 0.9.

Read-out in this assay: Matrix Metallopeptidase 1 (MMP1), MMP1 (gene 4312)
The experiment in a line: BSK_BE3C_MMP1: BioMAP Diversity Plus: BE3C Assay for Matrix Metallopeptidase 1 (MMP1) Biomarker Activity (AID 2283024). The following applies: primary human bronchial epithelial cells; actives raise or lower the signal. The gist of the method: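 Human bronchial epithelial cells (BE3C system) exposed to compound for 24 h; MMP1 then quantified by ELISA. Activity was fitted in both directions relative to DMSO.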
Take `C=CCCCCCCCCCCCC`: the result was inactive.

Consider `CCCCc1nc2cccnc2n1Cc1ccc(-c2ccccc2-c2nnn[nH]2)cc1`, for which the AC50 was 6.21 µM (active).

Turning to `S=c1[nH]c2ccccc2s1`, the result was inactive.

In the case of `CC(=O)O`, the result was inactive.

In the case of `CCc1nc(N)nc(N)c1-c1ccc(Cl)cc1`, the result was inactive.

Consider `c1ccc2occc2c1`, for which the outcome was inactive.

Regarding `CC(C)(C)c1ccccc1`, the outcome was inactive.

On to `O=C(NS(=O)(=O)/C=C/c1cccs1)c1ccc(F)cc1Br`, for which the AC50 was 1.31 µM (active).

On to `CC1(C)C(=O)NC(=O)N1CO`, for which the outcome was inactive.

With `NC1CCCCC1`, the outcome was inactive.

On to `CC(=O)OC1CC(C)OC(C)O1` (stereo not given), for which the outcome was inactive.

Consider `O=C(O)c1[nH]n(-c2ccc(S(=O)(=O)O)cc2)c(=O)c1N=Nc1ccc(S(=O)(=O)O)cc1`, for which the result was inactive.

Consider `CC(COCC(C)OC(=O)c1ccccc1)OC(=O)c1ccccc1` (stereo not given), for which the outcome was inactive.

Turning to `CCCC(=O)O`, the result was inactive.

On to `CN(C)CCCN1c2ccccc2Sc2ccc(Cl)cc21`, for which the AC50 was 32.9 µM (active).

With `CCN(CC)CCOc1ccc(C(=C(Cl)c2ccccc2)c2ccccc2)cc1`, the AC50 was 28 µM (active).

As for `O=NO`, the outcome was inactive.

Take `NCCOCCOCCN`: the outcome was inactive.

Take `CCc1cc(C2=C(C(=O)O)N(c3ccccc3C(F)(F)F)S(=O)(=O)c3ccccc32)cc2c1OCO2`: the AC50 is 10.8 µM (active).

As for `CCCCCCC(CCCCCCCCCCC(=O)OCC(COC(C)=O)OC(C)=O)OC(C)=O` (stereo not given), the result was inactive.
